LYPLA2 counter: LYPLA2 (human) inhibition in PME1 counter-screen; O95372; recombinant LYPLA2, FP-Rh probe fluorescence polarization; inhibition, % at 5.9 µM; actives 0.38% (n = 320,000); AID 2177;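 active = inhibition above the screen-wide mean plus 3 SD, limit set per campaign, cut at about 26% in these data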;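 note: 0% = LYPLA2 with DMSO and 100% = wells lacking LYPLA2 enzyme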
Fam108B counter: blocks mouse Fam108B hydrolase in RBBP9 counter-screen; recombinant Fam108B, FP-Rh probe fluorescence polarization; actives 0.33% (n = 300,000); AID 1947; inhibition, % at 9.51 µM;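 active = inhibition above the screen mean inhibition plus 3 SD, computed separately per campaign, cut at about 18% in these data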;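 note: inhibitors lower polarization as less probe binds the enzyme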
PREPL inh: inhibits the human prolyl oligopeptidase-like enzyme; Q4J6C6; recombinant PREPL, fluorescence polarization activity-based probe; inhibition, % at 5.96 µM; actives 0.68% (n = 320,000); AID 2751;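 note: 0% = enzyme with DMSO and 100% = wells lacking enzyme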
Target sequence (Q4J6C6 whole entry, looked up): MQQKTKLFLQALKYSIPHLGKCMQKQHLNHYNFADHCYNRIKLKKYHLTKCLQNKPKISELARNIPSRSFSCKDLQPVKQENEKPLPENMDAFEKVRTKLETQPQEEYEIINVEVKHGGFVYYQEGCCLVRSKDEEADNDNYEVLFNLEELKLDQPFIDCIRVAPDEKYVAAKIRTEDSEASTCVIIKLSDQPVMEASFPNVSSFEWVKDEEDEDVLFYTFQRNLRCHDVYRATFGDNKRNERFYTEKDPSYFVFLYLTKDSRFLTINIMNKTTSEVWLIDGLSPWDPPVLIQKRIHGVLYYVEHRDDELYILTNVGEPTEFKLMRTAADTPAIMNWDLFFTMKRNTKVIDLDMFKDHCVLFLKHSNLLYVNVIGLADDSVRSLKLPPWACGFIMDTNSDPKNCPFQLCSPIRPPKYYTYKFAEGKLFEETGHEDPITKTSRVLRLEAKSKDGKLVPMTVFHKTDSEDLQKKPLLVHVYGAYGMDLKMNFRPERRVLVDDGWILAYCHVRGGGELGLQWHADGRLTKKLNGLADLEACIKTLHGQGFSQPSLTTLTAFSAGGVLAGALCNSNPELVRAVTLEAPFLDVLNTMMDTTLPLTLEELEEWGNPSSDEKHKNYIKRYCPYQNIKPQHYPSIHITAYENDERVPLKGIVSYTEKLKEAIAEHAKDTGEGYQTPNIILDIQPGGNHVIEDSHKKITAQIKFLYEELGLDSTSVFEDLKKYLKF
PME-1 primary: PME-1 (human) inhibition. actives 0.53% (n = 320,000). inhibition, % at 5.9 µM. recombinant PME-1, FP-Rh probe fluorescence polarization;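 active = inhibition above the campaign mean of all compounds plus 3 SD, cut at about 26% in these data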;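 note: competitive labeling of PME-1 active site by serine hydrolase directed probe; 0% = PME-1 with DMSO and 100% = wells lacking PME-1 enzyme; inhibitors block probe labeling so polarization falls and inhibition rises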
LYPLA1 inh: LYPLA1 (human) inhibition in PME1 counter-screen. actives 0.16% (n = 320,000). inhibition, % at 5.9 µM. recombinant LYPLA1, FP-Rh probe fluorescence polarization. O75608;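 active = inhibition above the mean of all tested compounds plus 3 SD, set per campaign, cut at about 14% in these data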;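 note: inhibitors block serine hydrolase probe labeling of LYPLA1 so polarization falls; 0% = enzyme with DMSO and 100% = wells lacking LYPLA1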
PREPL confirm: confirmation of human PREPL enzyme inhibitors; shares compounds with PREPL inh; recombinant PREPL, fluorescence polarization activity probe; inhibition, % at 5.96 µM; actives 67% (n = 2,000);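 note: 0% = protein with DMSO and 100% = wells lacking protein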
Starred values were filed as active, the others as inactive. In the library only some 1.3% were active in any assay of this set; here they are far more common. Cut-off read from the data, not from the text of the source, unless noted: active = inhibition above about 43%; inactive = the rest.

`NS(=O)(=O)c1cccc(NC(=O)CSc2nnc(C3CC3)n2C2CC2)c1` gave LYPLA2 counter 3, PREPL inh 13, PME-1 primary -1 and LYPLA1 inh 0.
For CC(C)(C)c1ccc(OCC(=O)N(Cc2cccs2)C2CCS(=O)(=O)C2)cc1 (centres undefined) the results were LYPLA2 counter 1, Fam108B counter 4, PREPL inh 4, PME-1 primary 3 and LYPLA1 inh -4.
`COc1ccc(S(=O)(=O)Nc2ccc3c(c2)C(=O)N([C@H](C)CO)C[C@H](C)[C@@H](CN(C)C(=O)Nc2ccc(C(F)(F)F)cc2)O3)cc1` gave PREPL inh 45* and PREPL confirm 41.
`CC(=O)c1c(C)[nH]c(C(=O)OCc2nnc(-c3ccc([N+](=O)[O-])cc3)o2)c1C` gave PREPL inh 8.
Screening CCOC(=O)C1=C(COC(=O)c2ccc(OC)c(OC)c2OC)NC(=O)NC1C (centres undefined) returned LYPLA2 counter 1, Fam108B counter 0, PREPL inh 20, PME-1 primary 0 and LYPLA1 inh 1.
For COc1cccc(/C=N/Nc2nc3ccccc3n3cnnc23)c1 the results were LYPLA2 counter -2, Fam108B counter 2, PREPL inh 30, PME-1 primary -14 and LYPLA1 inh -2.
COc1ccc(C)cc1S(=O)(=O)N1CCCC(C(=O)N2CCN(c3ccccc3F)CC2)C1 (centres undefined) was read as LYPLA2 counter 13, Fam108B counter 1, PREPL inh 29, PME-1 primary 4 and LYPLA1 inh -1.
For O=C(C[n+]1ccc(Cc2ccccc2)cc1)Nc1ccccc1 the results were LYPLA2 counter -3, Fam108B counter 3, PREPL inh 9, PME-1 primary -3 and LYPLA1 inh 2.
For Cc1ccc(C)c(N2CCN(C(=S)Nc3ccc4nc(N5CCN(C)CC5)cc(C)c4c3)CC2)c1 the results were LYPLA2 counter 1, Fam108B counter 0, PREPL inh 53*, PME-1 primary 0, LYPLA1 inh 2 and PREPL confirm 37.
Nc1cc(N)cc(-c2nc3ccccc3[nH]2)c1 was read as LYPLA2 counter -9, Fam108B counter 17, PREPL inh 49*, PME-1 primary 32*, LYPLA1 inh -9 and PREPL confirm 13.
For O=C(Cc1ccc(Cl)cc1)Nc1ccc(N2CCN(C(=O)c3ccco3)CC2)c(Cl)c1 the results were LYPLA2 counter -1, Fam108B counter 0, PREPL inh 54*, PME-1 primary 3, LYPLA1 inh -4 and PREPL confirm 47*.
For Cc1ccc(N=Cc2sc(O)c3ccccc23)cc1 the results were LYPLA2 counter 2, Fam108B counter 14, PREPL inh 50*, PME-1 primary 23, LYPLA1 inh -6 and PREPL confirm 54*.
`c1ccc(-c2noc(C3CCC3)n2)nc1` gave LYPLA2 counter -1, Fam108B counter 2, PREPL inh 5, PME-1 primary 4 and LYPLA1 inh 2.
Screening O=C(Cn1nc(Cl)nc1Cl)c1ccc([N+](=O)[O-])cc1 returned LYPLA2 counter 13, Fam108B counter 0, PREPL inh 4, PME-1 primary 3 and LYPLA1 inh 0.
Screening COc1cc(C2OC(=O)C3C(c4ccc(OC(C)=O)c(OC)c4)OC(=O)C23)ccc1OC(C)=O (centres undefined) returned LYPLA2 counter 6, Fam108B counter -2, PREPL inh 10, PME-1 primary -2 and LYPLA1 inh 1.
COc1ccc2c(CC(=O)Nc3ccc(OC)c(S(=O)(=O)N4CCOCC4)c3)coc2c1 was read as LYPLA2 counter 4, Fam108B counter 2, PREPL inh 29, PME-1 primary -6 and LYPLA1 inh -5.
Screening Oc1c(CN2CCCCC2)cc(COCc2ccccc2)c2cccnc12 returned LYPLA2 counter -4, Fam108B counter -2, PREPL inh 56*, PME-1 primary -4, LYPLA1 inh -5 and PREPL confirm 84*.
`CC1(C)NC(=O)N(CC(=O)N2CCN(c3cccc(Cl)c3)CC2)C1=O` gave LYPLA2 counter 7, PREPL inh 28, PME-1 primary 2 and LYPLA1 inh 4.
CN(C)CCCNc1cc(C(C)(C)C)nc2c(-c3ccc(Cl)cc3)cnn12 was read as LYPLA2 counter 1, Fam108B counter 5, PREPL inh 52*, PME-1 primary 6, LYPLA1 inh -1 and PREPL confirm 49*.
Screening O=C(O/N=C(\c1ccccc1)c1ccncc1)c1ccccc1Cl returned LYPLA2 counter -8, Fam108B counter 0, PREPL inh 54*, PME-1 primary 2, LYPLA1 inh -2 and PREPL confirm 42.
`CC(C)(C)OC(=O)N1CCC(C(=O)Nc2ccc3c(c2)CCC3)CC1` gave LYPLA2 counter 3, PREPL inh 5, PME-1 primary -2 and LYPLA1 inh 2.
`CN(C)c1nc(-c2ccccn2)nnc1-c1ccccc1` gave LYPLA2 counter -3, Fam108B counter 5, PREPL inh 52*, PME-1 primary 1, LYPLA1 inh 0 and PREPL confirm 79*.
CCN(CC)CCn1c(=N)n(CC(O)c2ccc(OC)c(OC)c2)c2ccccc21 (centres undefined) was read as LYPLA2 counter 2, Fam108B counter -1, PREPL inh 44*, PME-1 primary -3, LYPLA1 inh -5 and PREPL confirm 43.
Screening O=C(Cn1nc(CNc2ccc(Br)cc2)[n+]2c1CCCCC2)c1ccc([N+](=O)[O-])cc1 returned LYPLA2 counter 5, Fam108B counter 4, PREPL inh 62*, PME-1 primary 4, LYPLA1 inh -3 and PREPL confirm 44*.
`CC(=O)N1CCN(C(=O)CN2C(=O)NC(C)(c3ccc4ccccc4c3)C2=O)CC1` (centres undefined) gave LYPLA2 counter -8, PREPL inh 12, PME-1 primary -5 and LYPLA1 inh -1.
`CN(Cc1nc(-c2ccncc2)no1)S(=O)(=O)c1ccccc1` gave LYPLA2 counter 2, Fam108B counter 0, PREPL inh -12, PME-1 primary 0 and LYPLA1 inh 3.
For CC(=O)Nc1cc(OC(=O)c2ccco2)cc(OC(=O)c2ccco2)c1 the results were LYPLA2 counter 0, Fam108B counter -3, PREPL inh 50*, PME-1 primary 0, LYPLA1 inh -3 and PREPL confirm 37.
O=C(NC1CCSc2ccccc21)c1ccc(F)c(S(=O)(=O)N2CCOCC2)c1 (centres undefined) was read as LYPLA2 counter -10, Fam108B counter 1, PREPL inh 13, PME-1 primary 9 and LYPLA1 inh -3.
Screening CCOC(=O)c1ccccc1NC(=O)CN1C(=O)NC(C)(CCc2ccccc2)C1=O (centres undefined) returned LYPLA2 counter 2, Fam108B counter -6, PREPL inh -9, PME-1 primary -2 and LYPLA1 inh -7.
`Cc1cccc(Oc2coc3cc(OC(=O)c4cccs4)ccc3c2=O)c1` gave LYPLA2 counter 16, Fam108B counter -6, PREPL inh 34, PME-1 primary 1 and LYPLA1 inh 3.

Screening data from PubChem BioAssay.
